Screens deposited in PubChem BioAssay by Broad Institute.
Tg IFNy HTS = T. gondii growth inhibition under IFN-gamma | Toxoplasma gondii growth in IFN-gamma-treated host cells; hits give low values | activity change, negative = inhibition, % (no concentration beside the values) | 69,000 compounds, 3.8% hits | AID 1259416; in the data active = activity change below about -70%, passing the limit was not always enough;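 also: host cells are HeLa cells infected with Toxoplasma gondii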
The depositor's hits bear a star; ! = not active in a repeat. This is one part of a sample in which hits are shown more often than they occur.

SMILES	Tg IFNy HTS
c1cc(-c2ccc(-c3ncnc4ccsc34)cc2)[nH]n1	-82*
Cc1ccc(-c2nc(Cn3nnc(C(=O)Nc4cccc(Cl)c4)c3C)c(C)o2)cc1	196
O=C(c1cc(-c2ccccc2)on1)N1CCCn2cncc2C1	7
CCn1ncnc1CN1CCCC(c2n[nH]c(=O)n2-c2ccccc2)C1 (centres undefined)	-19
COc1ccc2[nH]c(C)c(C(=O)NCc3cc(Cl)c4c(c3)OCCCO4)c2c1	-85*
CCC(=O)NCCc1csc(C2CCCN(C(=O)/C=C/c3cccc(Cl)c3)C2)n1 (centres undefined)	-79*
CCCNC(=O)c1cc2c(s1)CCN2C(=O)c1cccnc1	1
CC(C)OCC1CCC2C1OCCN2C(=O)C1CCCO1 (centres undefined)	1
CC(C)OCC12CCCOC1CCN(c1ccncn1)C2 (centres undefined)	0
CCOC(=O)Cn1nc2nnc(-c3ccc(F)cc3)c(-c3ccc(F)cc3)n2c1=O	-36
Cc1ccc(C(C)CCN2CCN(c3ccccc3C(O)c3nccn3C)CC2)o1 (centres undefined)	20
CS(=O)(=O)c1ccc(C(=O)Nc2ccccc2Cl)cc1	23
C[C@H](CO)N1C[C@H](C)[C@@H](CN(C)C(=O)Nc2ccccc2F)Oc2cc(Br)ccc2S1(=O)=O	46
CN(C)C(=O)N1CCC2(CC1)CC(C(=O)N1CCOCC1)c1ccccc12 (centres undefined)	23
C=CCN1CCN(C(=O)C2CCCO2)CC(Cc2ccc(-c3ccncc3)cc2)C1=O (centres undefined)	-24
O=C(Nc1cccc(C(F)(F)F)c1)c1nc(Nc2ccccc2)c2ccccc2n1	69
Cc1cnn(Cc2nc(-c3ccc(NC(=O)c4ccc(C#N)cc4)cc3)oc2C)c1	-52
COC(=O)[C@@H]1C[C@@H](N(C)C)CN1S(=O)(=O)CCc1ccncc1	21
Cc1ccc(S(=O)(=O)Nc2ccc3c(c2)C(=O)N([C@@H](C)CO)C[C@H](C)[C@H](CN(C)S(=O)(=O)c2cccs2)OCCCC[C@@H](C)O3)cc1	-99*
CC(C)NC(=O)Nc1ccc2c(c1)C(=O)N([C@@H](C)CO)C[C@@H](C)[C@@H](CN(C)C(=O)C1CCCCC1)OCCCC[C@H](C)O2	307
CCc1c(C)nn(CC(=O)NCc2nn(C)c3ccc(C)cc23)c1C	-1
Cc1ccc(-c2nnc(-c3nc(NCc4ccccc4F)c4ccccc4n3)o2)cc1	66
COc1ccc(NC(=O)COc2nc(C)nc3ccccc23)c(OC)c1	-7
O=C(Nc1cccnc1)c1ccnn1-c1ccc2ccc(-c3cccnc3)cn12	-1
CNc1cc(C2CCN(C(=O)c3cc4cc(C)ccc4o3)CC2)nc(-c2ccncc2)n1	-38
SMILES	Tg IFNy HTS
C[C@]12CC[C@@H]3c4ccc(O)cc4CC[C@H]3[C@@H]1CC[C@@H]2O	-84*
Cc1cc(F)ccc1NC(=O)C1CCN(S(=O)(=O)c2ccc3[nH]c(=O)ccc3c2)CC1	19
CC(C)n1cnc2c(-c3cnn(C)c3)nc(C3CCN(C(=O)c4cccnc4)CC3)cc21	-16
O=C1c2cccc3cccc(c23)C(=O)N1CCO	-27
Cc1cccc(-c2cc3nc4c(c(=O)n3[nH]2)CCC4)c1	-100*
COc1ccc(C(O)CN2CCCC2c2ccc(C)c(C)c2)cc1NC(C)=O (centres undefined)	68
CN1C(=O)c2cc(NC(=O)c3ccc(C(F)(F)F)cc3)ccc2OC[C@H]2O[C@H](CC(=O)NCc3ccc4c(c3)OCO4)CC[C@H]21	-37
COC(=O)c1c(NCCc2ccccc2)c2cc(F)ccc2[nH]c1=O	7
COc1ccc2c(c1)NC1(CCN(C(=O)Nc3cccc(F)c3)CC1)c1cccn1-2	355
CCn1nc(CNC(=O)c2cccc(C3CCNC3)c2)c2ccccc21 (centres undefined)	-86*
Cc1cccnc1C(=O)N(Cc1ccccc1Cl)C(C)C	-2
O=C(Nc1cc(C(F)(F)F)cc(C(F)(F)F)c1)Nc1sccc1Cl	-95*
CN1C(=O)c2cc(NC(=O)c3cccc(F)c3)ccc2OC[C@@H]2O[C@H](CC(=O)NCc3ccccc3Cl)CC[C@H]21	-22
COC[C@@H]1CCC[C@]12CN(S(=O)(=O)c1cn(C)cn1)CCO2	-2
Cc1oc(-c2ccccc2)nc1Cn1nnc(C(=O)Nc2ccc(Cl)c(Cl)c2)c1C	30
Clc1ccccc1-c1nc(NCCN2CCCc3ccccc32)c2ccccc2n1	-42
COc1cc(OC)cc(C(=O)NC2CCN(c3ncc4c(n3)CCOC4)CC2)c1	166
Cc1nnc(N2CCC3OCCCC3(COCC(=O)N(C)C)C2)s1 (centres undefined)	144
CCCN(CCC)S(=O)(=O)c1ccc(C(=O)O)cc1	17
Cc1nn(-c2ccccc2)c(Cl)c1C(=O)Oc1ccc(OCc2ccccc2)cc1	-97*
CCOc1ccc(OCCSc2nc3ccccc3[nH]2)cc1	12
C[C@H]1C[C@@H]2CN(C(=O)c3cc4cc(Cl)ccc4o3)CC[C@@H]2O1	40
CC(C)c1nccn1-c1cccc(C2CCCN(S(=O)(=O)N(C)C)C2)n1 (centres undefined)	-15
COc1cccc(-c2nc3c(s2)CN(S(=O)(=O)c2ccc(F)c(Cl)c2)CC3)c1	-37
C[C@@H](NC(=O)C[C@H]1CC[C@@H]2[C@H](COc3ccc(NS(=O)(=O)c4ccc(Cl)cc4)cc3C(=O)N2C)O1)c1ccccc1	-9
SMILES	Tg IFNy HTS
Cc1nn(C)c(C)c1NC(=O)CN1CCC(O)(c2ccccc2F)CC1	-14
O=C(NCC1CCCOC1)[C@@H]1CN(Cc2ccccc2)C[C@H]1C(=O)c1ccc(F)cc1 (some centres undefined)	29
Cc1nc(-n2cnnc2)ccc1-c1ccc(C(N)=O)cc1	-1
CC(C)N(Cc1ccccc1)C(=O)c1cc2cccnc2n(Cc2ccc(F)cc2)c1=O	-96*
COCC1CN(S(=O)(=O)c2ccc(C)cc2)Cc2ccnn2C1 (centres undefined)	-14
Cc1ccc(N2CCCC2=O)cc1S(=O)(=O)NCCc1c(C)noc1C	-22
O=C(CNC(=O)c1ccc(Cl)cc1)NO	17
COC(=O)c1ccccc1S(=O)(=O)Nc1ccc2c(c1)CCC(=O)N2C	47
CN1CCC(N(CCc2ccccc2)C(=O)c2cnc(N3CCCCC3)nc2)CC1	-90*
C=CCn1c(C(=O)NCc2ccccn2)cc2cc(S(=O)(=O)N(C)C)ccc21	20
COc1ccc(-c2cccc(-c3noc(C)n3)c2)c(OC)c1OC	-75*
Cc1noc(C)c1CN1CCC2(CCC(=O)N2CCN(C)C)CC1	-82*
COc1cccc(-c2nccc(C(F)(F)F)n2)c1OC	-2
CCc1nc(OCC(=O)Nc2cc(Cl)ccc2Cl)c2ccccc2n1	-38
COc1cc([C@@H]2c3cc4c(cc3[C@@H](O[C@@H]3O[C@@H]5CO[C@@H](C)O[C@H]5[C@H](O)[C@H]3O)[C@H]3COC(=O)[C@H]23)OCO4)cc(OC)c1O	-80*
CN1CCOCC1c1csc(-c2ccccc2)n1 (centres undefined)	5
Cc1cc2nc(C(NS(=O)(=O)c3cnn(C)c3C)C(C)C)cc(=O)n2[nH]1 (centres undefined)	3
Cc1ccc(Nc2nc(-c3nnc(-c4ccc(C)cc4)o3)nc3ccccc23)cc1	42
Cc1ccc(Nc2nc(C(=O)Nc3cc(Cl)ccc3C)nc3ccccc23)cc1	29
Nc1ccc(-c2ccc(F)cc2Cl)cn1	19
Cc1cc(C(F)(F)F)nc(CCNC(=O)c2c(O)cccc2O)n1	-2
CC(C)(O)C#Cc1ccc(-c2nccn2Cc2ccc(F)cc2)cc1	-4
CCc1c(-c2nc(CCN(C)C(=O)c3cccn3C)no2)[nH]c2ccc(C)cc12	-91*
CCOc1nc(Nc2ccc(C(C)C)cc2)nc(NC2CCCCC2)n1	-87*
O=C(c1cccs1)N1CCc2c([nH]c3ccccc23)C1c1cccnc1 (centres undefined)	10
CC1CCCCN1CCCNC(=O)c1nc(-c2ccc(Cl)cc2)n2c1CCCCC2 (centres undefined)	-37
